Compounds with a hit are over-represented: about 4.8% of the library has one in this group of screens.
hgDAF12 agonist – activates the H. glycines DAF-12 receptor ligand-binding domain | HEK293 GAL4-hgDAF12 UAS-luciferase reporter, agonist luminescence; normalized to butyrate control | activation, % at 6.8 µM | hit rate 1.8% among 370,000 | AID 687014;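 active means activation above a cutoff set at the mean of all screened compounds plus 3 SD, cut at about 10% in these data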
DAX1 inh-1 – blocks DAX1 repression of SF-1 activated StAR promoter | HEK293T StAR-luciferase reporter, SF-1/DAX-1 repression relief | inhibition, % at 6.8 µM | hit rate 1.1% among 370,000 | AID 652010;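 active means inhibition above the mean over all tested compounds plus 3 SD, cut at about 3.6% in these data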;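 further: higher inhibition means more luminescence from relief of DAX-1 repression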
ssDAF-12 act – S. stercoralis DAF-12 activation, primary screen | activation, % at 6.8 µM | HEK293 ssDAF-12/GRIP1 lit1-tk-luc reporter, luminescence; % of 3 µM dafachronic acid response | hit rate 1% among 370,000 | AID 652126;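 active means activation above the mean over all tested compounds plus 3 SD, cut at about 0.9% in these data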
DAX1 inh-2 – inhibits human nuclear receptor DAX1 | P51843 | HEK293 Gal4-DAX1 luciferase reporter, luminescence | inhibition, % at 6.75 µM | hit rate 0.99% among 340,000 | AID 504766;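 active means inhibition above the mean over all tested compounds plus 3 SD, cut at about 4.2% in these data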;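 further: inhibition shows as a rise in luminescence from relieved DAX1 repression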
Target sequence (P51843 207-470 limits assumed): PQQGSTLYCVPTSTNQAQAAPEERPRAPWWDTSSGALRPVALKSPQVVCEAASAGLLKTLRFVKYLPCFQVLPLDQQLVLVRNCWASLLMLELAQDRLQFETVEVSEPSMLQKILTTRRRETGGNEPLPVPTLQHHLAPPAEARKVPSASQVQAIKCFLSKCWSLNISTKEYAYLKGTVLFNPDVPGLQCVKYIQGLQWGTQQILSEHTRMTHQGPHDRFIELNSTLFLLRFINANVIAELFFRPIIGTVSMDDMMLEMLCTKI
SMARCA2 activ – activators of SMARCA2 function | hit rate 1% among 370,000 | MG213 cells, MMTV-luciferase reporter, dexamethasone, overnight | activation, % at 9.1 µM | AID 652017; in the data active means activation above about 7.8%
hcDAF12 agonist – activates DAF-12 receptor from parasite H. contortus. HEK293 hcDAF-12 lit1-tk-luc reporter, luminescence; 0% DMSO, 100% Δ7-dafachronic acid. hit rate 1.4% among 370,000. activation, % at 6.8 µM;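 active means activation above the mean of all tested compounds plus 3 SD, cut at about 5.5% in these data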
DAX1 conf – confirmation of human DAX1 (NR0B1) inhibitors | shares compounds with DAX1 inh-1 | HEK293T StAR-promoter luciferase reporter, SF-1/DAX-1 repression | inhibition, % at 6.8 µM | hit rate 87% among 2,400 | AID 652134;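 active means inhibition above the average of every tested compound plus 3 SD, cut at about 3.8% in these data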;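 further: active compounds raise luminescence by relieving repression of the StAR reporter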
SF1 mutant ctr – nonselective inhibitor or artifact in SF-1 mutant DAX1 counter-screen; shares compounds with DAX1 inh-1; HEK293 StAR-luciferase, SF-1 AF2 mutant, luminescence; inhibition, % at 6.8 µM; hit rate 78% among 2,400; AID 652136;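 active means inhibition above the mean of all tested compounds plus 3 SD, cut at about 3% in these data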
SMARCA2 conf – SMARCA2 activation, confirmation screen | shares compounds with SMARCA2 activ | MG213 cells, MMTV-luciferase with dexamethasone, luminescence, overnight; MG213 cells expressing E1A, Rb sequestered; DMSO wells 0%, reference activator 100% | activation, % at 9.1 µM | hit rate 30% among 3,500 | AID 652260;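 active means activation above its plate's cutoff, the mean activation of tested wells plus 3 SD, cut at about 7.9% in these data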
GAL4-VP16 Luc – counter-screen for SMARCA2 activators: GAL4-VP16 luciferase reporter activation; AID 686939; activation, % at 9.1 µM; shares compounds with SMARCA2 activ; HEK293 GAL4-VP16 pG5luc reporter, luciferase luminescence; scaled: DMSO wells 0%, SAHA wells 100%; hit rate 41% among 3,500;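 active means activation above the solvent-only control well mean plus 3 SD, averaged across control plates, cut at about 5.2% in these data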
LXR ag – activates human LXR-beta, counter-screen for hcDAF-12 agonists | HEK293 Gal4-LXR tk-luc reporter, luminescence, 24 h; normalized: DMSO 0%, positive control 100% | shares compounds with hcDAF12 agonist | activation, % at 6.8 µM | AID 743027 | 3,400 tested, under 10 active;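 active means mean percent activation of the reporter above a cutoff set as the average over tested compounds plus their standard deviation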
Target sequence (P55055 whole entry, looked up, the tested form may be a part): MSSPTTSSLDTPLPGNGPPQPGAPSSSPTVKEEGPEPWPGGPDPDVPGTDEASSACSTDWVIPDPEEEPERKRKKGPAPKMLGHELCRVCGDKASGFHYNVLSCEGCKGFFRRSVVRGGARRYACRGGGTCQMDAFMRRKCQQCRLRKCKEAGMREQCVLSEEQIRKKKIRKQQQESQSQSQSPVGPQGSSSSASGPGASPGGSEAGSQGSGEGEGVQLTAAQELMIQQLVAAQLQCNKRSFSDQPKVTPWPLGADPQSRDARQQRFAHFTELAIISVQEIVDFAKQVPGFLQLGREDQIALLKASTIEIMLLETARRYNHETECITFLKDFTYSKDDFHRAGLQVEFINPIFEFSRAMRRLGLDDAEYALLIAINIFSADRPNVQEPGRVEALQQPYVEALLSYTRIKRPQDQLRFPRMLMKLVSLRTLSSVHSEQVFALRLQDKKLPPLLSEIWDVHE
hcDAF12 conf – confirmation of H. contortus DAF-12 agonists; hit rate 61% among 3,400; HEK293 hcDAF-12 lit1-tk-luc reporter, luminescence; % of Δ7-dafachronic acid response; shares compounds with hcDAF12 agonist; activation, % at 6.8 µM;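 active means mean activation across triplicate tests above the threshold derived from the earlier primary screen, cut at about 5.5% in these data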
hgDAF12 conf – confirmation of H. glycines DAF-12 agonists. shares compounds with hgDAF12 agonist. HEK293 GAL4-hgDAF12 luciferase reporter, agonist mode; percent of butyrate response. hit rate 80% among 3,300. activation, % at 6.8 µM. AID 743050;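 active means mean activation over triplicate wells above the hit cutoff derived from the earlier primary screen, cut at about 11% in these data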
LXR ag 2 – counter-screen for DAF-12 agonists: agonists of human LXR-beta; shares compounds with hgDAF12 agonist; HEK293 Gal4-LXR luciferase reporter, 24 h; activation, % at 6.8 µM; 3,300 tested, under 10 active;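 active means mean activation of the triplicate above a set limit carried over from the primary screen, none filed active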
Of the large screens only hits and unclear results are named; the others gave an inactive call (follow-up assays come after a bar, where shown).

COc1cccc(CNc2ccc(Br)cn2)c1O	hgDAF12 agonist 18.9, DAX1 inh-1 4.5, ssDAF-12 act 1.1, hcDAF12 agonist 6.8 | DAX1 conf 12.3 | SF1 mutant ctr 6.1 | LXR ag inactive | hcDAF12 conf 6.0 | hgDAF12 conf 17.8 | LXR ag 2 inactive
C/C(=N\NC(=O)c1cccc(F)c1)c1ccc(NC(=O)Cc2ccccc2)cc1	hgDAF12 agonist 13.7, DAX1 inh-1 7.0, hcDAF12 agonist 6.4 | DAX1 conf inactive | SF1 mutant ctr inactive | hgDAF12 conf inactive | LXR ag 2 inactive
Cc1cnc(NC(=O)COc2ccc3c(c2)CCC3)s1	hgDAF12 agonist 25, DAX1 inh-1 13, ssDAF-12 act 1.3, hcDAF12 agonist 6.1 | DAX1 conf 14 | SF1 mutant ctr 5.3 | hgDAF12 conf 25 | LXR ag 2 inactive
CCCCOc1ccc(C(=O)Nc2ccc3c(c2)OCO3)cc1	none
Nc1c(C(=O)Nc2cccc(F)c2)nnn1-c1ccc2c(c1)OCCO2	hgDAF12 agonist 17.0, DAX1 inh-1 4.5, hcDAF12 agonist 7.0 | DAX1 conf 15.8 | SF1 mutant ctr 5.2 | LXR ag inactive | hcDAF12 conf 8.4 | hgDAF12 conf 18.1 | LXR ag 2 inactive
Cc1ccsc1C(=O)NN=C1CCCCCC1	hgDAF12 agonist 14.6, DAX1 inh-1 15.1, ssDAF-12 act 1.8, hcDAF12 agonist 9.2 | DAX1 conf 4.7 | SF1 mutant ctr 3.4 | LXR ag inactive | hcDAF12 conf inactive | hgDAF12 conf 12.8 | LXR ag 2 inactive
O=c1c2cc(-c3ccccc3)sc2nc2n1CCC2	hgDAF12 agonist 20, DAX1 inh-1 5.4 (no result: DAX1 inh-2) | DAX1 conf 15 | SF1 mutant ctr 7.7 | hgDAF12 conf 18 | LXR ag 2 inactive
CCOc1cc(/C=N/Nc2nncc(-c3ccccc3)n2)ccc1O	none
CC(C)(C)Nc1ncnc2c1cnn2-c1ccccc1	hgDAF12 agonist 16.5, DAX1 inh-1 9.0, SMARCA2 activ 8.3 | DAX1 conf 15.5 | SF1 mutant ctr 4.7 | SMARCA2 conf 10.8 | GAL4-VP16 Luc 13.1 | hgDAF12 conf 11.7 | LXR ag 2 inactive
COc1cc2c(cc1OC)-c1cc(NCc3ccccn3)nc(=O)n1CC2	none
Cc1ccc(Cc2c(-c3ccc(F)cc3)nc3cc(C)ccn23)cc1	hgDAF12 agonist 17, DAX1 inh-1 6.6 | DAX1 conf inactive | SF1 mutant ctr inactive | hgDAF12 conf inactive | LXR ag 2 inactive
CN(C(=O)c1ccco1)c1ccccc1C(=O)O	none
COc1ccc(-c2csc(COC(=O)C(C)(C)C)n2)cc1	none
Cc1cc([N+](=O)[O-])ccc1N=Nc1c(N)[nH]n(-c2ccccc2)c1=O	none
N#C/C(=C/c1ccco1)c1nc2ccccc2s1	hgDAF12 agonist 16.0, DAX1 inh-1 4.8, ssDAF-12 act 4.0, SMARCA2 activ 17.9, hcDAF12 agonist 19.7 | DAX1 conf 12.0 | SF1 mutant ctr 7.7 | SMARCA2 conf 9.3 | GAL4-VP16 Luc 13.7 | LXR ag inactive | hcDAF12 conf 14.3 | hgDAF12 conf 21.8 | LXR ag 2 inactive
OC(c1ccc(F)cc1)c1nc(-c2cnc3ccccc3c2)cs1 (stereo unspecified)	hgDAF12 agonist 16.1, DAX1 inh-1 5.1, hcDAF12 agonist 6.6 (no result: DAX1 inh-2) | DAX1 conf 11.0 | SF1 mutant ctr 8.1 | LXR ag inactive | hcDAF12 conf 7.9 | hgDAF12 conf 19.2 | LXR ag 2 inactive
CCN(CC)S(=O)(=O)c1cccc(-c2nc3n(n2)Cc2ccccc2-3)c1	none
COc1ccccc1C(=O)NC(=S)NNC(=O)c1sc2ccccc2c1Cl	none
CCC(CO)Nc1ccn2nc(-c3ccccc3)cc2n1 (stereo unspecified)	hgDAF12 agonist 18, DAX1 inh-1 9.5 (no result: DAX1 inh-2) | DAX1 conf 8.9 | SF1 mutant ctr 7.2 | hgDAF12 conf 16 | LXR ag 2 inactive
CC(=O)N(C)c1nnc(-c2cnccn2)s1	none
Cc1cccnc1NC(=O)Cn1nc(-c2ccccc2)oc1=S	hgDAF12 agonist 19.2, DAX1 inh-1 4.9, ssDAF-12 act 1.0 | DAX1 conf 11.6 | SF1 mutant ctr 7.5 | hgDAF12 conf 16.8 | LXR ag 2 inactive
CCOC(=O)c1ccc2c(c1)nc(SCC(=O)N1CCCCC1)n2CC	none
O=C(/C=C/c1ccccc1)CC(=O)c1ccccc1O	hgDAF12 agonist 17.3, DAX1 inh-1 4.5, DAX1 inh-2 4.4 | DAX1 conf inactive | SF1 mutant ctr 4.0 | hgDAF12 conf inactive | LXR ag 2 inactive
CCCC(=O)C1=C(O)C(C(=O)OC)C(C)(C)CC1=NCCc1ccc(OC)c(OC)c1 (stereo unspecified)	none
COc1ccc(-n2c(=S)[nH]c3cc(C(=O)O)ccc3c2=O)cc1	none
CC(C)(C)/C=N/NC(=O)C1CC1	none (no result: DAX1 inh-2)
C/C(=N\NC(=O)c1cccs1)c1cccnc1	hgDAF12 agonist 25, DAX1 inh-1 5.5, SMARCA2 activ 8.4, hcDAF12 agonist 8.4 | DAX1 conf inactive | SF1 mutant ctr inactive | SMARCA2 conf inactive | GAL4-VP16 Luc inactive | LXR ag inactive | hcDAF12 conf inactive | hgDAF12 conf inactive | LXR ag 2 inactive
Cc1nc2ccccc2c2oc(C(=O)NCCCN3CCCC3=O)cc12	none
